In the library only some 12% were active in any assay of this set; here they are far more common.
HP1b chromo inh: HP1-beta chromodomain-methylated histone interaction inhibition; P83916; AlphaScreen HP1-beta / biotin-H3K9me3 peptide binding; Potency, µM (doses to about 114 µM), without a hit: top-dose activity change, negative = inhibition, most hits filed as inhibitors; 390,000 compounds, 0.56% hits; AID 540317; note: potency is the fitted concentration of half-maximal effect; nearly all actives have a fitted effect of over 70% in size
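AlphaScreen: HP1-beta (50 nM) preformed 30 min with biotin-H3(1-18)K9me3 peptide (50 nM) in PBS pH 7.4, 0.01% Tween-20. Compound added for 30 min at RT, then streptavidin donor/nickel chelate acceptor beads (10 ug/mL) for 30 min.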
BAZ2B inh: BAZ2B (human) inhibition; Q9UIF8; AlphaScreen BAZ2B-H3K14Ac peptide displacement; Potency, µM (top dose mostly 114 µM), for the others: top-dose activity change, negative = inhibition, hits mostly inhibitors; 360,000 compounds, 4.4% hits; AID 504333; note: potency is the fitted concentration of half-maximal effect; % is set by controls: 0 for no effect and ±100 for the full control effect; nearly all actives have a fitted effect of over 60% in size
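Inhibition is scored as reduced AlphaScreen emission. The BAZ2B/b-H3(5-23)K14Ac complex (50 nM each) in PBS pH 7.4, 0.01% Tween-20 meets compound (up to 110 uM) for 30 min at RT before bead addition.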
JMJD2A Tudor inh: JMJD2A Tudor domain (human) inhibition; O75164; AlphaScreen JMJD2A-Tudor / H3K4me3 peptide binding; Potency, µM (top dose mostly 114 µM), inactives show at the highest dose activity change, negative = inhibition, most hits filed as inhibitors; 390,000 compounds, 4.4% hits; AID 504339; note: potency is the fitted concentration of half-maximal effect; % is set by controls: 0 for no effect and ±100 for the full control effect; nearly all actives have a fitted effect of over 50% in size
G9a block: blocks human histone lysine methyltransferase G9a; Q96KQ7; Potency, µM (top dose mostly 102 µM), inactives show at the highest dose activity, negative = inhibition, most hits filed as inhibitors; G9a H3K9 monomethylation, AlphaScreen, 2 h; 350,000 compounds, 8.8% hits; note: potency is the fitted concentration of half-maximal effect; % is set by controls: 0 for no effect and ±100 for the full control effect; nearly all actives have a fitted effect of over 75% in size
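AlphaScreen read-out: biotin-H3K9 peptide (500 nM) methylation by 20 nM enzyme with 20 uM SAM, 2 h at room temperature after 15 min compound preincubation; anti-monomethyl H3K9 antibody plus donor/acceptor beads, 10 min dark.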
PLK1 PBD inh: blocks phosphopeptide binding to human PLK1 polo-box domain; AID 720504; Plk1 PBD binding of FITC phosphopeptide, fluorescence polarization; 360,000 compounds, 2.8% hits; Potency, µM, for the others: max response, negative = inhibition, actives largely listed as inhibitors; note: potency is the fitted concentration of half-maximal effect; series mostly up to about 57 µM; % is set by controls: 0 for no effect and ±100 for the full control effect; nearly all actives have a fitted effect of over 65% in size
PI5P4Ka inh: blocks human PI5P4K alpha kinase activity; P48426; AID 652105; max response, %; PI5P4Kalpha enzyme, ADP-Glo luminescence, 60 min; active compounds read low; 330,000 compounds, 1.2% hits; active = max response of -50% or lower; inconclusive = between -30% and -50%; inactive = -30% or higher; note: value at the top dose of about 77 µM; % is set by controls: 0 for no effect and ±100 for the full control effect
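Enzyme plus substrate dispensed, test compounds pinned in, then ATP (5 microM final) added. After 60 min at RT, ADP-Glo reagent 1 for 45 min and reagent 2 for 30 min preceded luminescence imaging.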
* hit, by the source's call; ? = inconclusive; nt = not tested or not shown; [ ] = dose if it differs, or a comment. Unless noted, calls come from the whole dose curve; as a rule, active = well fitted curve in the direction sought with a large enough effect; inconclusive = small, poorly fitted or top-dose-only effect, or another doubt; inactive = no such curve, though single readings can be large; an effect the other way counts as inactive or inconclusive.

SMILES	HP1b chromo inh	BAZ2B inh	JMJD2A Tudor inh	G9a block	PLK1 PBD inh	PI5P4Ka inh
CC1CN(Cc2nc3c(c(=O)n(C)c(=O)n3C)n2CCN2CCOCC2)CC(C)O1 (configuration not stated)	55%	-8%	-9%	?	-15%	-14
CN(Cc1ccc2c(c1)CCCN2C)C(=O)[C@H]1O[C@@H](n2ccc(=O)[nH]c2=O)[C@H](O)[C@@H]1O	nt	nt	nt	nt	-12%	0
Cc1c(NC(=S)NC(NC(=O)CC(C)C)C(Cl)(Cl)Cl)c(=O)n(-c2ccccc2)n1C (configuration not stated)	28%	8%	?	?	1%	-3
COc1ccccc1CCNCc1ccc(OC)c(OCc2ccccc2)c1	?	?	3.2µM*	?	-3%	nt
O=C(COc1ccccc1)Nc1c2c(nn1-c1ccccc1)CS(=O)C2 (configuration not stated)	9%	19%	-17%	28%	-13%	-7
COc1ccc(N2CCN(c3oc(-c4ccccc4OC)nc3C#N)CC2)cc1	?	8.9µM*	13µM*	2.5µM*	-2%	nt
Cc1occc1C(=O)N/N=C/c1ccc(Cl)c([N+](=O)[O-])c1	7%	5%	-21%	-6%	-5%	1
Nc1nc2c(ncn2[C@@H]2O[C@H](CNCc3cnc(N4CCOCC4)nc3)[C@@H](O)[C@H]2O)c(=O)[nH]1	nt	nt	nt	nt	-4%	-1
CCOc1cccc(C(c2c(C)n(C)n(-c3ccccc3)c2=O)c2c(C)n(C)n(-c3ccccc3)c2=O)c1OC	67%	-9%	-10%	16%	-8%	-4
COc1ccc2c(c1)NC(C)(C)C=C2C	45µM*	40µM*	63µM*	40µM*	-29%	?
CCCNC(=O)N1[C@H](c2ccc(C)s2)[C@@H](C)C(=O)[C@@H](C)[C@@H]1c1ccc(C)s1	37%	-2%	-3%	?	nt	nt
O=C1NC(=O)C(c2cn(-c3ccccc3)nc2-c2ccc(F)cc2)N1 (configuration not stated)	-9%	-1%	?	0%[12.7 µM]	5.3µM*	?
Cc1nc2cnc(N3CCNCC3)nc2n(C2CC2)c1=O	nt	nt	nt	-2%[12.7 µM]	nt	nt
CNC(=S)N1N=C(c2ccc(C)cc2)CC1c1ccc(N(C)C)cc1 (configuration not stated)	50µM*	10µM*	32µM*	14µM*	-9%	3
COc1ccc(-c2c(C)nn(-c3ccccc3)c2NC(C)=O)cc1OC	53%	-8%	5%	nt	3%	0
C/C(=N\NC(=O)CC#N)c1cc2ccccc2oc1=O	34%	-6%	0%	23%[59 µM]	-2%	-9
Cn1c(CCNC(=O)c2cccs2)n[nH]c1=S	2%	3%	18µM*	22µM*	-9%	-7
CN(CC(=O)Nc1c(Cl)cccc1Cl)CC(=O)N1CCc2ccccc21	nt	nt	nt	nt	-4%	0
N#CCC(=O)N/N=C/c1cn(Cc2ccc(Cl)c(Cl)c2)c2ccccc12	15%	-11%	-20%	-6%	-8%	-4
Cc1ccccc1CN1CCN(Cc2ccccc2C(F)(F)F)CC1	-32%	28µM*	2.8µM*	2.8µM*	4%	nt
CCc1cc2c(cc3c(=O)n(CC(=O)NCCc4ccccc4)ncn32)s1	3%	1%	-21%	-5%[59 µM]	nt	nt
O=C(CCNC(=O)c1ccccc1)Nc1ccc(S(=O)(=O)Nc2ncccn2)cc1	36%	nt	-1%	nt	4%	2
Cc1ccc2nc(CSc3nnc(-c4ccncc4)n3C)cc(=O)n2c1	39%	-17%	-7%	40µM*	-13%	4
O=C(O)c1ccnc(SCC(=O)c2ccccc2)c1	57%	-14%	8%	22µM*	-11%	-10
N#CCN1CCC(c2cc(-c3ccco3)n[nH]2)CC1	?	-16%	-21%[11.4 µM]	-42%	30µM*	-9
COc1cc(NS(=O)(=O)c2ccc(Nc3nc(-c4cccc([N+](=O)[O-])c4)cs3)cc2)nc(OC)n1	?	45µM*	?	50µM*	?	-14
O=C1Nc2cccnc2Sc2ccccc21	-4%	-3%	-15%	28µM*	-10%	nt
CCOc1ccc(CC(=NCCc2ccccc2)C2=C(O)CC(C)(C)CC2=O)cc1OCC	34%	-4%	-13%	71µM*	-9%	-4

From PubChem BioAssay
